ATXN2 expr inh: reduces ATXN2 reporter expression in HEK-293 cells | HEK-293 ATXN2-luciferase reporter, luminescence, 24 h | Potency, µM (top dose mostly 57 µM), for inactives: at the top dose activity change, negative = inhibition, actives largely listed as inhibitors | hit rate 0.72% among 360,000 | AID 1745845; also: potency is read from the fitted curve at half-maximal effect; % is scaled to controls: 0 for no effect and ±100 for the full control effect; nearly all actives have a fitted effect of over 55% in size
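qHTS (up to 57 uM final) was run with 24 h compound exposure of reporter cells at 37 °C. Each well was multiplexed: SteadyGlo luminescence measured ATXN2-luciferase expression after a fluorogenic Gly-Phe-AFC viability readout (25 uM final).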
a7 integrin act: integrin-mediated muscular dystrophy alleviation activation | alpha7betagal myoblasts, beta-gal FDG fluorescence, 48 h | Potency, µM (series often up to 38.3 µM), inactives show at the top dose activation, hits mostly activators | hit rate 0.064% among 350,000 | AID 624291;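 also: potency is read from the fitted curve at half-maximal effect; 100% = response of the positive control SU9516; nearly all actives have a fitted effect of over 60% in size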
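alpha7betagal+/- myoblasts (passage 13, 250/well) treated 48 h at 37C with compounds at 1:260 dilution of DMSO stock. Lysed, then beta-galactosidase activity read as FDG fluorescence (ex 480/em 540) after 30 min, with pre-read for autofluorescence.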
S2 tox: viability counter-screen for ATXN expression inhibitors. Potency, µM (doses to about 56.7 µM), hits mostly cytotoxic. hit rate 0.49% among 400,000. S2 cells (HEK-293 line with an ATXN2-luciferase reporter) viability, CellTiter-Fluor protease fluorescence, 24 h; also: potency is read from the fitted curve at half-maximal effect; nearly all actives have a fitted effect of over 40% in size
D3 ag: agonists of human D3 dopamine receptor; P35462; D3R DiscoveRx beta-arrestin cells, luminescence, 90 min; max activation, %; hit rate 0.58% among 410,000; in the data active = max activation above about 30%; also: 0% is about no effect
Target sequence (P35462 whole entry, looked up): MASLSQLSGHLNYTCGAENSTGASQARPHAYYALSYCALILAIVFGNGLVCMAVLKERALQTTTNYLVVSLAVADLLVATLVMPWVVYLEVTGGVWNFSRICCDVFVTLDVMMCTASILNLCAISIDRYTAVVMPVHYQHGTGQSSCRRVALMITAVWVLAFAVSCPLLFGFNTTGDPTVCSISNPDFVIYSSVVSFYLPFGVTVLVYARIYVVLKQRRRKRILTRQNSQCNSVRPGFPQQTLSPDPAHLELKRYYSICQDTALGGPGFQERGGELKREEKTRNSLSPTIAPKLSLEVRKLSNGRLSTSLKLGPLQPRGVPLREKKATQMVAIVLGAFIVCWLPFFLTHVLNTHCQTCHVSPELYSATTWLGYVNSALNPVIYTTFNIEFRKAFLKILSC
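Agonist-mode cell screen: cells plated at 1500/well and incubated overnight at 37 °C, then exposed to library compounds for 90 min at 37 °C. Detection reagent was added for 30–60 min at room temperature, and luminescence was read.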
IL1B secr inh: blocks inflammasome-driven IL-1 beta release; THP-1 LPS/ATP IL-1B secretion, AlphaLISA, 16 h; stronger effect = lower value; activity change, % at 57.5 µM; hit rate 4.7% among 360,000; AID 743279; in the data active = activity change below about -50%; inconclusive = mostly about -30% to -49%; also: % is scaled to controls: 0 for no effect and ±100 for the full control effect
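THP-1 cells pretreated 1 hr with compounds (up to 57.5 uM final), then stimulated with LPS (250 ng/mL final) plus ATP (1.25 mM final); secreted IL-1B measured by AlphaLISA after 16 hr, decreased signal indicating inhibition.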
D3 antag: D3 dopamine receptor (human) antagonism; P35462; hit rate 2.5% among 360,000; max response, negative = inhibition, %; D3R cells, DiscoveRx beta-arrestin luminescence, antagonist mode; stronger effect = lower value; in the data active = max response below about -50%; inconclusive = no clear call, values can overlap the other calls; also: % is scaled to controls: 0 for no effect and ±100 for the full control effect
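Cells expressing the human receptor were seeded at 1500 cells/well, incubated overnight at 37 degrees C in 5% CO2, then exposed to library compounds with dopamine controls for 90 minutes at 37 degrees C before luminescent detection.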
Active calls of the source: *; i = inactive; ? = inconclusive; . = no result given; ! = not confirmed by another sample; [ ] = another dose, or the depositor's remark. Hits are enriched below; roughly 7% of the tested compounds scored in any of these assays. Unless noted, calls follow the shape of the dose curve; as a rule, active = well fitted curve in the direction sought with a large enough effect; inconclusive = small, poorly fitted or top-dose-only effect, or another doubt; inactive = no such curve, though single readings can be large; an effect the other way counts as inactive or inconclusive.

SMILES | ATXN2 expr inh | a7 integrin act | S2 tox | D3 ag | IL1B secr inh | D3 antag
CCSc1nnc(NC(=O)c2nc(S(=O)(=O)Cc3ccc(F)cc3)ncc2Cl)s1 | ? | -70% | ? | -18 | -103* | -68*
O=P(Cc1nnco1)(c1ccccc1)c1ccccc1 | 1% | -30% | i | -6 | 19 | -63*
COCCC1CCCCN1C(=O)c1ccc(OC)c(OC2CCN(C(C)=O)CC2)c1 (stereo not given) | 7% | -3% | i | 5 | 0 | 15
COc1cccc(/C=N/Nc2nc(Nc3ccc([N+](=O)[O-])cc3)nc(N3CCCC3)n2)c1O | ? | 11% | i | -30 | 91 | -119*
C=C(C)C1CC=C(C)/C(=N/NC(=O)COc2ccc(Cl)cc2)C1 (stereo not given) | -7% | 1% | i | -5 | 0 | 14
Cc1nc(N)sc1-c1csc(Nc2ccc(S(N)(=O)=O)cc2)n1 | . | 0% | i | 1 | -55* | 87
O=C(c1cc(S(=O)(=O)N2CCOCC2)c(Cl)cc1Cl)N1CCCCC1 | -3% | 2% | i | -3 | 12 | 12
CCCCNC(=S)Nc1ccc(SC(F)F)cc1 | 1% | -68% | i | -7 | -105* | ?
Cc1cc(C)c(O)c(-c2n[nH]c3c2C(c2cccc(O)c2)N(Cc2ccco2)C3=O)c1 (stereo not given) | -25% | 1% | 28µM* | -6 | ? | 9
COc1ccccc1NC(=O)Cc1noc(CSc2nnc(C)n2C)n1 | -7% | -20% | i | 7 | -11 | 7
COc1ccc(NC(=O)[C@H](CCS(C)(=O)=O)N2Cc3ccccc3C2=O)c(OC)c1 | 5% | 9% | i | 2 | 1 | 1
Cc1nc2nc(SCC(=O)NCCCN3CCCC3)nn2c(C)c1Cc1ccccc1Cl | -7% | -84% | i | 1 | -54* | -5
CCOC(=O)CSc1nnc(C)c(=O)[nH]1 | -16% | 27% | i | -10 | 1 | 2
CC(=O)Nc1ccc(S(=O)(=O)N2CCN(C(=O)c3ncoc3-c3cccc(C)c3)CC2)cc1 | -2% | -11% | i | -10 | 3 | -7
COc1ccc(Nc2ncnc3ccc(Br)cc23)cc1OC | 24% | 4µM* | ? | -1 | -14 | -7
Cc1noc(-c2ccccc2OC(=O)c2ccccc2)n1 | 1% | -1% | i | 6 | 9 | 30
S=c1[nH]nc(COc2ccccc2)n1/N=C/C=C/c1ccccc1 | -3% | -20% | i | -12 | 12 | -5
CCOc1ccc(CCNC(=O)COC(=O)CNS(=O)(=O)c2ccc(NC(C)=O)cc2)cc1OCC | -10% | -1% | ? | 7 | -12 | 0
Cc1cc(C)c(C)c(OCCCCN(C)Cc2ccccc2)c1 | . | 0% | ? | -2 | -19 | -71*
COc1ccccc1C1SCCN1S(=O)(=O)c1cccc(C(F)(F)F)c1 (stereo not given) | -15% | -6% | i | -11 | ? | 11
Cc1cccc(NC(=S)N(CCCN(C)C)Cc2cc3cc4c(cc3[nH]c2=O)OCO4)c1 | -22% | -5% | i | -8 | -73* | -5
Cn1c(=NC(=O)COc2ccccc2)sc2ccccc21 | . | -10% | ? | 3 | -10 | 31
Cc1sc2ncnc(N3CCCCC3)c2c1C | -18% | -20% | i | 8 | 21 | 30
Cc1cn([C@H]2C[C@H](O)[C@@H](CNCC3=Cc4cc(O)ccc4OC3)O2)c(=O)[nH]c1=O | -5% | -3% | i | 39* | -21 | ?
O=C(Nc1nc(-c2ccccc2)cs1)c1cccc([N+](=O)[O-])c1 | -1% | 15%[7.66 µM] | i | -8 | -79* | -69*
SMILES | ATXN2 expr inh | a7 integrin act | S2 tox | D3 ag | IL1B secr inh | D3 antag
CC(C)CC(N)c1csc(Nc2cc(Oc3ccccc3)ncn2)n1 (stereo not given) | 25µM* | . | . | 0 | 0 | 10
N#Cc1ccccc1OCC(=O)NC1CCCCC1 | 38% | 20% | i | -11 | 5 | -8
Cc1cc(OCC(=O)Nc2ccc(OCc3ccccc3)cc2)nc(C(C)C)n1 | -4% | -41% | i | -4 | -9 | 6
O=[N+]([O-])c1ccccc1CSc1ccccn1 | 13% | -11% | i | 6 | -63* | -5
Cc1c(C(=O)Nc2ccc(C(C)C)cc2)sc2nc3n(c(=O)c12)CCC3 | . | . | . | -2 | . | .
Cc1ccc(C)c(OCCOCCN2CC(C)OC(C)C2)c1C (stereo not given) | -15% | 4% | i | -5 | 23 | -75*
Cc1ccc([N+](=O)[O-])cc1S(=O)(=O)N(C)N=Cc1cnc2ccc(Br)cn12 | 0.049µM* | . | . | . | . | .
O=C(/C=C/c1cccc(F)c1)c1ccc(N2CCOCC2)cc1 | 0% | -43% | i | 5 | -103* | -22
Fc1ccc(-c2nnc(CN3CCN(c4ncc(C(F)(F)F)cc4Cl)CC3)o2)cc1 | -28% | -18% | ? | 2 | -17 | ?
O=C(O)CCn1cc(/C=C2/NC(=S)N(c3ccccc3)C2=O)c(-c2ccccc2)n1 | -1% | 20µM* | i | -7 | 0 | 0
COc1ccc(Nc2oc(/C=C/c3ccccc3OC)nc2C#N)cc1 | . | . | . | 0 | . | .
CN(C(=O)C1CCOC1)c1nnc(-c2cnccn2)s1 (stereo not given) | 8% | 23% | i | -4 | 1 | 15
N/C(=N\OC(=O)c1cccc([N+](=O)[O-])c1)c1ccccn1 | -34% | -13% | i | 2 | 13 | -13
Cc1cccc(Oc2ccc(NC(=O)c3ccccc3C(=O)O)cc2)c1C | 4% | 0% | i | 1 | 7 | 5
CCN(CC)C(=O)Cn1cc(SCC(=O)NC)c2ccccc21 | -6% | 4% | i | -3 | -5 | -16
COc1ccc(S(=O)(=O)N[C@H]2CC[C@H](CCNC(=O)c3ccccc3F)O[C@@H]2CO)cc1 | . | . | . | 1 | -77* | 9
O=C1C(Cc2ccccc2)Nc2ncnc(N3CCOCC3)c2N1Cc1ccc(Cl)cc1 (stereo not given) | 0% | -6% | ? | -38 | 0 | -102*!
CS(=O)(=O)N1CCCCC1c1cc(C(=O)Nc2ccccc2)no1 (stereo not given) | 21% | . | i | -22 | -19 | -11

Compound activity as filed in PubChem.
